In the library only some 3.3% were active in any assay of this set; here they are far more common.
Sm TGR inh = inhibitors of Schistosoma mansoni thioredoxin glutathione reductase | Q962Y6 | purified TGR, DTNB reduction, TNB absorbance 405 nm | Potency, µM (highest dose often 114 µM), without a hit: at the highest dose activity change, negative = inhibition, most hits filed as inhibitors | 360,000 tested, 3% active; also: nearly all actives have a fitted effect of over 60% in size
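First, TGR (20 nM dispensed) and NADPH were mixed with compound. Second, a 15 min room-temperature incubation followed. Third, further NADPH and then DTNB were added to start the reaction. Finally, TNB absorbance was monitored kinetically.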
AmpC inh no detg = blocks E. coli AmpC beta-lactamase in detergent-free assay. P00811. Potency, µM (doses to about 57.1 µM), for the others: at the highest dose activity change, negative = inhibition, hits mostly inhibitors. AmpC nitrocefin hydrolysis, absorbance 480 nm, 0.0001% Triton. AID 485341. 330,000 tested, 0.52% active;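 also: plate controls were no compound for no effect and no enzyme for full effect; nearly all actives have a fitted effect of over 20% in size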
Target sequence (P00811 whole entry, looked up): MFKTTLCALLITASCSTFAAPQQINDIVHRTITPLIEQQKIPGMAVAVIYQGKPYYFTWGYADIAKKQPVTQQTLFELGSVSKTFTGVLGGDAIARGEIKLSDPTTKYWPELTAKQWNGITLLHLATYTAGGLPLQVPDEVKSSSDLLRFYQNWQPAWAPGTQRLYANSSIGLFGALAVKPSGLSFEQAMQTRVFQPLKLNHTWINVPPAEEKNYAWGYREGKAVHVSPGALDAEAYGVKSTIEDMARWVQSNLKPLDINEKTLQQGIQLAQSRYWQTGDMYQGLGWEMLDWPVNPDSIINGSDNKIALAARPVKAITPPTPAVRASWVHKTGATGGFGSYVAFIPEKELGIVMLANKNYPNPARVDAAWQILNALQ
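20 mM phosphate pH 7.0 + 0.01% (detergent screen) or 0.0001% Triton X-100; 5.3 nM AmpC reagent; cpd preinc 15 min RT; nitrocefin (800 uM stock) to start; A480 q20 s × 4 min; Activity was normalised to no-enzyme and no-compound control wells.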
AmpC inh detg = inhibitors of E. coli AmpC beta-lactamase with detergent; P00811; AmpC hydrolysis of nitrocefin, absorbance 480 nm, 0.01% Triton; Potency, µM (titrated, usually from 114 µM), for the others: top-dose activity change, negative = inhibition, actives largely listed as inhibitors; 370,000 tested, 0.041% active;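 also: 0% = no-compound wells and -100% = no-enzyme wells; nearly all actives have a fitted effect of over 25% in size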
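AmpC (5.3 nM in the dispensed reagent) in 20 mM phosphate pH 7.0 with 0.01% (detergent screen) or 0.0001% Triton X-100 was preincubated with compounds for 15 min at room temperature. Nitrocefin was then added from an 800 uM solution, and hydrolysis was followed at 480 nm.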
Numbers without * were called inactive; ? = inconclusive; · = no result given; [ ] = dose if it differs, or a comment. Calls follow the shape of the dose curve; as a rule, active = well fitted curve in the direction sought with a large enough effect; inconclusive = small, poorly fitted or top-dose-only effect, or another doubt; inactive = no such curve, though single readings can be large; an effect the other way counts as inactive or inconclusive. Unless noted, % is scaled to controls: 0 for no effect and ±100 for the full control effect; potency is read from the fitted curve at half-maximal effect.

SMILES	Sm TGR inh	AmpC inh no detg	AmpC inh detg
Cn1ncc(Cl)c1C(=O)NCc1ccco1	18µM*	-23%	-6%
COC(=O)c1ccccc1-n1c(CCC(=O)O)ccc1-c1ccccc1	45µM*	-10%	0%
Cc1coc2c1c(C)cc1oc(=O)c(CC(=O)NCCc3ccc(Cl)cc3)c(C)c12	1%	·	24%
COc1cc(CN2CCCCCC2)cc(OC)c1	100µM*	-5%	5%
CCOC(=O)c1cc(-c2ccc(C)cc2)n(CC(=O)Nc2ccccc2F)c1C	5%	·	2%
CCC(=O)OCC(=O)N=c1sccn1Cc1ccccc1Cl	-7%	45%	4%
COc1ccc(C(C)=O)cc1CSc1nnc(Nc2ccc(C)cc2)s1	-7%	-14%	-7%
CCCN(CC(=O)Nc1ccccc1C)C(=O)c1ccc(NC2CC2)c([N+](=O)[O-])c1	2%	-4%	?
C/C(=N\NS(=O)(=O)c1ccc([N+](=O)[O-])cc1)c1c[nH]c2ccccc12	-35%	-26%	?
Cc1noc(C)c1COC(=O)c1ccc(S(=O)(=O)NCc2ccco2)cc1	40µM*	-34%	-20%
CCN(CC(=O)NC(C)(C)C)C(=O)CCl	50µM*	-12%	-10%
O=C(CSc1nnc(-c2ccccc2Br)n1-c1ccccc1)c1ccc(F)cc1	-3%	·	-2%
CCOc1ccc(S(=O)(=O)N(CC(=O)NN=C2CCN(C)CC2)c2ccc(C)cc2)cc1	-11%	35%	3%
Cc1ccc2[nH]c3c(c2c1)CN(C(=O)CN1CCCc2ccccc21)CC3	32µM*	22%	?
O=C(COc1ccc2c3c(c(=O)oc2c1)CCCC3)NCc1cccnc1	1%	-1%	0%
COc1ccc(/C=C/C(=O)OCC(=O)c2ccc3c(c2)NC(=O)CO3)cc1	4%	-22%	-1%
Cc1ccn2c(=O)nc(SCC(=O)NCCc3ccccc3)nc2c1	-8%	32µM*	?
O=C(Nc1ccccc1-c1ccccc1)C(=O)Nc1ccccc1-c1ccccc1	-24%	-11%	6%
O=C(NCCCl)C1Cc2c(ccc3ccccc23)O1 (stereo not given)	·	-15%	7%
COC(=O)c1ccccc1NC1CC(=O)N(c2c(C)cccc2C)C1=O (stereo not given)	7.1µM*	-7%	-16%
COc1ccc(NC(=O)c2ccc(Cl)nc2)cc1S(=O)(=O)N1CCOCC1	1%	-18%	?
CCCN(c1ccccc1F)S(=O)(=O)c1cc(-c2cc(C)no2)ccc1C	5%	·	7%
Cc1cc(C(=O)NCCCN2CC(C)CC(C)C2)n(-c2ccccc2)n1 (stereo not given)	4%	-18%	-1%
COc1ccc(NC(=O)Nc2c(SC)nsc2SC)cc1	?	-30%	3%
Cc1ccc(NC(=S)Nc2cccc3cnccc23)cc1	45µM*	-37%	3%
SMILES	Sm TGR inh	AmpC inh no detg	AmpC inh detg
CC1CCC(NC(=O)CN(C)S(=O)(=O)c2cccc3cccnc23)CC1 (stereo not given)	?	2%	9%
Cn1c(=NC(=O)CCl)sc2ccccc21	25µM*	-13%	-6%
Cc1ccc(S(=O)(=O)N(CC(=O)Nc2cccc(C(F)(F)F)c2)C(=O)N2CCN(C)CC2)cc1	-2%	207%	8%
COc1ccc(CC(=O)NCC(c2cccs2)S(=O)(=O)c2ccc(Cl)cc2)cc1 (stereo not given)	11µM*	·	-1%
COc1ccc(CNc2cc(C)ccn2)c(O)c1	7.1µM*	-15%	0%
COC(=O)c1ccc(NC(=O)Cn2ccn3nc(-c4ccc(OC)cc4)cc3c2=O)cc1	6%	·	5%
O=C(c1ccco1)N1CCN(C(=O)c2sccc2-c2ccccc2)CC1	40µM*	-2%	?
O=C(/C=C/Sc1ccccc1)c1ccc(Cl)cc1	32µM*	-31%	-12%
Cc1ccc(S(=O)(=O)c2nnn3c2nc(N2CCN(c4ccc(F)cc4)CC2)c2cc(Cl)ccc23)cc1C	14%	·	21%
Cc1ccc(O)c(C(CC(=O)NCC2(c3ccccc3)CCCC2)c2ccccc2)c1 (stereo not given)	-3%	·	6%
O=C1N/C(=C/c2cccs2)C(=O)N1Cc1ccccc1F	1%	-29%	4%
CCOC(=O)CNC(=O)c1ccc2[nH]c3c(c2c1)CCCC3	?	-23%	-6%
CC1=C(C(=O)O)N2C(=O)[C@@H](NC(=O)CCCC(=O)O)[C@H]2SC1	-16%	-10%	-3%
CC(CCc1ccccc1)NC(=O)c1ccc(-n2cncn2)c([N+](=O)[O-])c1 (stereo not given)	5%	-11%	-12%
COC(CN(C(=O)CCl)C(C(=O)NC1CCCCC1)c1ccc(C)cc1)OC (stereo not given)	45µM*	-11%	?
COc1ccc(CC(=O)OCN2C(=O)c3ccccc3C2=O)cc1OC	0%	22%	4%

Screening results deposited in PubChem BioAssay by National Center for Advancing Translational Sciences (NCATS).
